We go through 6 compounds from PubChem BioAssay (NCATS).

The nature of test [1]: Cell Viability - LYMP2-004 (AID 966; active means well fitted curve in the direction sought with a large enough effect; an effect the other way counts as inactive or inconclusive;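 further: plate controls were DMSO only for no effect and tetraoctylammonium bromide control for full effect; nearly all actives have a fitted effect of over 65% in size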). Put shortly:
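Lymphoblastoid LYMP2-004 cells, 2500 per well, were preincubated for 5 hr and then treated with compound for 24 h at 37 C in complete medium. Viability was read as cellular ATP by CellTiter-Glo luminescence, and AC50 values were taken from Hill fits to concentration-response data.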

A short description of test [2]: Cell Viability - LYMP2-009 (AID 968; active means well fitted curve in the direction sought with a large enough effect; an effect the other way counts as inactive or inconclusive;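 further: series mostly up to about 92 µM; 0% = DMSO alone and the full-kill end = tetraoctylammonium bromide at 92 µM; nearly all actives have a fitted effect of over 55% in size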).
Test [3] is described as follows: Cell Viability - LYMP2-012 (AID 982; active means well fitted curve in the direction sought with a large enough effect; an effect the other way counts as inactive or inconclusive;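 further: cellular ATP by luciferase luminescence where a drop means cytotoxicity; cells exposed to compound for one day before reading; 0% = DMSO only and full loss = 92 µM tetraoctylammonium bromide; nearly all actives have a fitted effect of over 55% in size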).
The nature of test [4]: Cell Viability - LYMP2-016 (AID 984; active means well fitted curve in the direction sought with a large enough effect; an effect the other way counts as inactive or inconclusive;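 further: cells exposed to compound for 24 hours at 37 °C; on the % scale 0 is the no-effect control and ±100 the full control effect; nearly all actives have a fitted effect of over 55% in size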). Put shortly: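 Acute toxicity in a Coriell human lymphoblastoid line is scored as loss of intracellular ATP over 24 h of treatment in complete medium. CellTiter-Glo signal is fitted across concentrations with the Hill equation to give AC50.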
Test [5] is described as follows: Cell Viability - LYMP2-020 (AID 986; active means well fitted curve in the direction sought with a large enough effect; an effect the other way counts as inactive or inconclusive;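 further: series mostly up to about 92 µM; plate controls were DMSO only for no effect and tetraoctylammonium bromide at 92 µM for full effect; nearly all actives have a fitted effect of over 55% in size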). Put shortly: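 Human lymphoblastoid LYMP2-020 cells (2500/well) preincubated 5 h at 37 C, then treated 24 h at 37 C. Viability measured as intracellular ATP by CellTiter-Glo luminescence after 30 min at room temperature; AC50 from Hill fits.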
In test [6] the target is Estrogen receptor (Homo sapiens) (UniProt P03372). In words: qHTS assay for small molecule antagonists of estrogen receptor alpha signaling (AID 588513; active means well fitted curve in the direction sought with a large enough effect in the signal ratio, with a control signal flat, not every such curve was filed as active; the % refers to the signal ratio; further: on the % scale 0 is the no-effect control and ±100 the full control effect). Put shortly:
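Cells were plated at 5000/well and incubated 4 h at 37 C. Compounds were added as 1:2 dilution series, duplicates. 17-beta-estradiol (0.5nM final) was added for 18 h before CCF4 detection.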

In test [7] the target is Bile acid receptor (Homo sapiens) (UniProt Q96RI1). The test is described as follows: qHTS assay for small molecule antagonists of farnesoid X receptor signaling (AID 588526). Further: on the % scale 0 is the no-effect control and ±100 the full control effect. The method in brief:
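Antagonist mode: titrated compounds tested against chenodeoxycholic acid stimulation (normalized to 50 uM CDCA and DMSO) in GeneBLAzer HEK293T cells for 16 h. Beta-lactamase read by CCF4 fluorescence; IC50 from Hill fits.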

Test [8] shares this target. The test is described as follows: qHTS assay for small molecule agonists of farnesoid X receptor signaling (AID 588527).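 Further: series mostly up to about 77 µM; 0% = vehicle basal and 100% = reference agonist.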 Conditions: HEK293T FXR-UAS-bla, beta-lactamase ratio, 16 h; stronger effect = higher value. Put shortly:
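FXR-UAS-bla HEK293T, 10% dialyzed FBS; cpds up to 92 uM titration, 16 h 37 C; CCF4 dye 2 h RT; fluorescence. Normalized to chenodeoxycholic acid 100 uM (100%) and DMSO (0%); Hill fit gives EC50, efficacy.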

Test [9] has as its target Glucocorticoid receptor (Homo sapiens) (UniProt P04150). The test is described as follows: qHTS assay for small molecule agonists of glucocorticoid receptor signaling (AID 588532; active means well fitted curve in the direction sought with a large enough effect in the signal ratio, with a control signal flat; the % refers to the signal ratio;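 further: 100% = dexamethasone at 0.1 µM and 0% = DMSO only wells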). The following applies: HeLa MMTV-bla, beta-lactamase ratio, agonist, 18 h; stronger effect = higher value; percent of dexamethasone control, DMSO zero. Put shortly: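 HeLa GRE-bla reporter cells; 18 h compound exposure at 37 C; 2 h CCF4 loading at room temperature; fluorescence at 460 and 530 nm; EC50 by Hill equation.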

The target is the same in test [10]. The test is described as follows: qHTS assay for small molecule antagonists of glucocorticoid receptor signaling (AID 588533; active means well fitted inhibition curve with a large enough effect in the signal ratio, with a control signal flat, not every such curve was filed as active; the % refers to the signal ratio; further: on the % scale 0 is the no-effect control and ±100 the full control effect). Put shortly: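 Antagonist-mode qHTS: compound titrations added to GRE-bla HeLa cells, then dexamethasone 2 nM final; 18 h, 37 C. CCF4 FRET fluorescence normalized to dexamethasone and DMSO; IC50 from Hill fit.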
Test [11] is described as follows: qHTS assay for small molecule antagonists of peroxisome proliferator-activated receptor delta signaling (AID 588535; active means well fitted inhibition curve with a large enough effect in the signal ratio, with a control signal flat, not every such curve was filed as active; the % refers to the signal ratio;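 on max response: cells co-treated with a PPAR-delta agonist as stimulator during compound exposure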). Conditions: HEK293T PPARd-UAS-bla, beta-lactamase FRET ratio, 18 h; 460 nm channel. The method in brief:
(§1)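 Antagonist-mode beta-lactamase reporter (GeneBLAzer PPAR-delta-UAS-bla) in HEK293T cells, 2% charcoal/dextran FBS, 4000 cells/well. Compound titrations, 18 h at 37 C; CCF4 ratio read, IC50 and efficacy from Hill fits.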

Test [12] concerns the target Peroxisome proliferator-activated receptor delta (Homo sapiens) (UniProt Q03181). Described as above. The method in brief: as §1
In test [13] the target is Vitamin D3 receptor (Homo sapiens) (UniProt P11473). In words: qHTS assay for small molecule antagonists of vitamin D receptor signaling (AID 588541).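 Further: receptor activated by calcitriol during compound treatment; series mostly up to about 77 µM; on the % scale 0 is the no-effect control and ±100 the full control effect.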 Put shortly: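 VDR-UAS-bla HEK293T cells in 2% charcoal-stripped FBS were stimulated with 1-alpha,25-dihydroxyvitamin D3 (3 nM final) plus compound for 16 h at 37 C. The beta-lactamase CCF4 readout was normalized to 50 nM agonist and DMSO, and Hill fits gave IC50.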
Chain of Vitamin D3 receptor (Homo sapiens) (P11473 whole entry, looked up): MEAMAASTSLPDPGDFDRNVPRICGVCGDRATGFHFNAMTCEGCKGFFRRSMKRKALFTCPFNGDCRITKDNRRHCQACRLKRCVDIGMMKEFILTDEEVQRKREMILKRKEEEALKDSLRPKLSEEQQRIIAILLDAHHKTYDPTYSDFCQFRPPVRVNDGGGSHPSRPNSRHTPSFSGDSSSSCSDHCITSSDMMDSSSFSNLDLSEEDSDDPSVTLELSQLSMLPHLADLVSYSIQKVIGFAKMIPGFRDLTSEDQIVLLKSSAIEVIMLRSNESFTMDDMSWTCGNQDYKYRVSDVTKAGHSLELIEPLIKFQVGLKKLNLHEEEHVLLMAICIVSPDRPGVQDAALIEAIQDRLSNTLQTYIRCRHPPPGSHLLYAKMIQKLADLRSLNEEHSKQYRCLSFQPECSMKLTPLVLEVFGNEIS

Test [14] shares this target. The test is described as follows: qHTS assay for small molecule agonists of vitamin D receptor signaling (AID 588543).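 Further: 0% = DMSO basal and 100% = reference agonist control.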 Put shortly: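 qHTS in agonist mode: compound titrations stimulate a VDR-driven β-lactamase reporter in HEK293T cells over 16 h at 37 °C. Response normalized to 50 nM 1α,25-dihydroxyvitamin D3 = 100%, DMSO = 0%; Hill fitting gives EC50 and maximal response.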

The nature of test [15]: qHTS assay for small molecule antagonists of the retinoid-related orphan receptor gamma (ROR-gamma) signaling pathway - cell viability counter screen (AID 720652; active means well fitted curve in the direction sought with a large enough effect in the repeat runs; an effect the other way counts as inactive or inconclusive). Put shortly:
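CHO cells carrying TET-inducible ROR and RORE-luciferase reporter, plated 5 hr, then dosed with compound plus doxycycline. After 16 hr at 37 C, viability read as intracellular ATP by CellTiter-Glo luminescence.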

Test [16] concerns the target Nuclear receptor subfamily 1 group I member 2 (Rattus norvegicus) (UniProt Q9R1A7). The test is described as follows: qHTS assay for small molecule activators of the rat pregnane X receptor (rPXR) signaling pathway (AID 651751; call rule not given here; further: 0% is about no effect). Conditions: rPXR reporter cells, luciferase (One-Glo), 24 h.
Test [17] is described as follows: qHTS assay for small molecule activators of the human pregnane X receptor (PXR) signaling pathway (AID 720659; call rule not given here; further: 0% is about no effect).
The target in test [18] is Cytochrome P450 3A4 (Homo sapiens) (UniProt P08684). In words: qHTS Assay for Inhibitors and Substrates of Cytochrome P450 3A4 (AID 884; active means well fitted curve in the direction sought with a large enough effect; an effect the other way counts as inactive or inconclusive; further: series mostly up to about 57 µM; on the % scale 0 is the no-effect control and ±100 the full control effect; nearly all actives have a fitted effect of over 50% in size). Put shortly: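 20 nM human CYP3A4 with 25 uM Luciferin-PPXE (at KM) in 200 mM KPO4, preincubated 10 min with compound; NADPH regeneration started a 60 min RT reaction. Luciferin detected by luminescence, normalized to 57 uM ketoconazole as full inhibition.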
Chain of Cytochrome P450 3A4 (Homo sapiens) (P08684 whole entry, looked up): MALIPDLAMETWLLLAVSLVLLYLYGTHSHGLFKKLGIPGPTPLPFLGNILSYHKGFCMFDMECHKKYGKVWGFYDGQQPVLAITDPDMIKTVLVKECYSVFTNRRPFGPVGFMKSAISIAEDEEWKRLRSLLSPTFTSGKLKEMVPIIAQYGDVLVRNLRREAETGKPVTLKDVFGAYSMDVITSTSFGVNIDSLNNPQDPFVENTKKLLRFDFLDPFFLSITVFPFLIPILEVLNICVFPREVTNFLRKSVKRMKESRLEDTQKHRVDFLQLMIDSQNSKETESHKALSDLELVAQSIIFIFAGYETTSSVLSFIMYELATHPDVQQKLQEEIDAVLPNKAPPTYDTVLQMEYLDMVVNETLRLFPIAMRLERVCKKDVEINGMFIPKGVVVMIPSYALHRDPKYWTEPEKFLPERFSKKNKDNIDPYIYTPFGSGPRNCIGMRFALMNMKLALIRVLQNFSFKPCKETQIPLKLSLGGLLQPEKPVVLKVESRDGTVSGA

In test [19] the target is Thyroid hormone receptor beta (Homo sapiens) (UniProt P10828). In words: qHTS assay for small molecule agonists of thyroid hormone receptor beta signaling (AID 588545).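 Further: 0% = DMSO only and 100% = 10 nM T3.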 Put shortly: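 Compounds were tested as agonists in TR-UAS-bla-GripTite HEK 293 cells. After 18 hrs at 37 C, CCF4 substrate was added and fluorescence read after 2 hrs at room temperature.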
Chain of Thyroid hormone receptor beta (Homo sapiens) (P10828 whole entry, looked up): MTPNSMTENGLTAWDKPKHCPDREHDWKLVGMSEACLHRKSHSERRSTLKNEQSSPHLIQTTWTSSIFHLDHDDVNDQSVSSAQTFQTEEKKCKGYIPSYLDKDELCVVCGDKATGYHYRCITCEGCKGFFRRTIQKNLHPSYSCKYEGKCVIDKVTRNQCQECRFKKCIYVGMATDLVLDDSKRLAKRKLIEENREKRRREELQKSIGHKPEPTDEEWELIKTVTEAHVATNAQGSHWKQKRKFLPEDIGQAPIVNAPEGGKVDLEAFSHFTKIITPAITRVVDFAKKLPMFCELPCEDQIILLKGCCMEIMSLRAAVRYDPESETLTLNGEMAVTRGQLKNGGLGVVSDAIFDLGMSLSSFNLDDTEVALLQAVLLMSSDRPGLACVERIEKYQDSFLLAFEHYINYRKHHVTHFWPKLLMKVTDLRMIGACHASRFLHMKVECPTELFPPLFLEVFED
Test [20] has the same target. The test is described as follows: qHTS assay for small molecule antagonists of thyroid hormone receptor beta signaling (AID 588547; active means well fitted inhibition curve with a large enough effect in the signal ratio, with a control signal flat, not every such curve was filed as active; the % refers to the signal ratio). The following applies: TR-UAS-bla HEK293, beta-lactamase ratio, antagonist mode, 18 h. Put shortly:
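TR-UAS-bla GripTite HEK293 cells in 2% charcoal/dextran FBS medium; compounds 0.59 nM to 92 uM with T3 at 0.4nM final, 18 h at 37 C. Beta-lactamase read by CCF4 fluorescence (460/530 nm); Hill fits gave IC50 and efficacy.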

Molecules are shown by their SMILES. Several values for one entry are separate records, joined by “and”; a condition that tells them apart may be missing. Equal values may be shown once. Inconclusive results are not listed. Activity calls are given as the source filed them. Unless noted, the call rests on the fitted dose curve.

Chain of Bile acid receptor (Homo sapiens) (Q96RI1 whole entry, looked up): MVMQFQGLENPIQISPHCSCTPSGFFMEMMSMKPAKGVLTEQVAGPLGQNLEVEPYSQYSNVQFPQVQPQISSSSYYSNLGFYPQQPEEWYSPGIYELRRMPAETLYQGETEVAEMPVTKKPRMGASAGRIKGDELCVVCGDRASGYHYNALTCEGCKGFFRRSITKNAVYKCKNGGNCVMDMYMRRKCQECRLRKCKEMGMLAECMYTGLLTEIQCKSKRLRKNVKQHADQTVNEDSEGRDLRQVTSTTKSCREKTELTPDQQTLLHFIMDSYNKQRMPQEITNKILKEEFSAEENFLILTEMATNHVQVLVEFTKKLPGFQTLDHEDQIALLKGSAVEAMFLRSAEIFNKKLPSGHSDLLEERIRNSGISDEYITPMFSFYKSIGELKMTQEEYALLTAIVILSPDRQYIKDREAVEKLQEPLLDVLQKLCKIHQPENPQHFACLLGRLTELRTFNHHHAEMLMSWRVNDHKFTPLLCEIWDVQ
Chain of Nuclear receptor subfamily 1 group I member 2 (Rattus norvegicus) (Q9R1A7 whole entry, looked up): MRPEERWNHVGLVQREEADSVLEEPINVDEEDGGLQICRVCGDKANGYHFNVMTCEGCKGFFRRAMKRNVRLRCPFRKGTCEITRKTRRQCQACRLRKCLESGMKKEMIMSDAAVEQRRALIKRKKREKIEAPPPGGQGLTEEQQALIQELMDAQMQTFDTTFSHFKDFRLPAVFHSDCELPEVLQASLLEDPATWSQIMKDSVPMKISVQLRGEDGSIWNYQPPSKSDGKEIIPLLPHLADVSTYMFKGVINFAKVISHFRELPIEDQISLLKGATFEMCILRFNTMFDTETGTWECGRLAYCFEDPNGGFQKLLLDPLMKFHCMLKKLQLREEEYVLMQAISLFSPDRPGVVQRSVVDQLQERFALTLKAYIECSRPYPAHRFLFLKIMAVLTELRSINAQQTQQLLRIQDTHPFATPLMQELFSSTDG
Chain of Estrogen receptor (Homo sapiens) (P03372 whole entry, looked up): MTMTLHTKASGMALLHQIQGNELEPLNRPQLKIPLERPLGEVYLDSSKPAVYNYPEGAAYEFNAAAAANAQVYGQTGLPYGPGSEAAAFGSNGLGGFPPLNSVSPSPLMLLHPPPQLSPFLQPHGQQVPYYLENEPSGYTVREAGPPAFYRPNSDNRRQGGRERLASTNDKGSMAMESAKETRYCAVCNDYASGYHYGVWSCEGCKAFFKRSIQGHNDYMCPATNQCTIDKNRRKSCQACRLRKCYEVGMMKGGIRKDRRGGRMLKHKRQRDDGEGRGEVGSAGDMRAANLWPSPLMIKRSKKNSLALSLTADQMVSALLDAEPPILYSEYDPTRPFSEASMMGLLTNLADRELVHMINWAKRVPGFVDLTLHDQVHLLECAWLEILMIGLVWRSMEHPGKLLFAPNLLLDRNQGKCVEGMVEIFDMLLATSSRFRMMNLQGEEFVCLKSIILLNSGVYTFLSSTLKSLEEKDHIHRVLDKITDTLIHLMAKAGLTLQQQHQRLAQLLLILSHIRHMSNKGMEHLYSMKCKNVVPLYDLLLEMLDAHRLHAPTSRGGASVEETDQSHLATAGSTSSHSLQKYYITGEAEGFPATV
Chain of Peroxisome proliferator-activated receptor delta (Homo sapiens) (Q03181 whole entry, looked up): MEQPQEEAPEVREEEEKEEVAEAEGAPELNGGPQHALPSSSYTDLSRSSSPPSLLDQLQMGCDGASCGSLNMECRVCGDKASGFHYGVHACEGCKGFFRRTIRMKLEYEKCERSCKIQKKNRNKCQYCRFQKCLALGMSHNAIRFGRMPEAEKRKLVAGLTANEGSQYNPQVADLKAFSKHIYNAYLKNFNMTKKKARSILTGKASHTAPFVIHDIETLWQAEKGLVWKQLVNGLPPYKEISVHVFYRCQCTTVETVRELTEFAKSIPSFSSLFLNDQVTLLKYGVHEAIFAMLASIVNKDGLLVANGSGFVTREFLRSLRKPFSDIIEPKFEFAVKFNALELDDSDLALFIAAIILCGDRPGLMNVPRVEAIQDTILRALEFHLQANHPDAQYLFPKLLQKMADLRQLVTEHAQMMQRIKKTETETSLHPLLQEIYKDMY
Chain of Glucocorticoid receptor (Homo sapiens) (P04150 whole entry, looked up): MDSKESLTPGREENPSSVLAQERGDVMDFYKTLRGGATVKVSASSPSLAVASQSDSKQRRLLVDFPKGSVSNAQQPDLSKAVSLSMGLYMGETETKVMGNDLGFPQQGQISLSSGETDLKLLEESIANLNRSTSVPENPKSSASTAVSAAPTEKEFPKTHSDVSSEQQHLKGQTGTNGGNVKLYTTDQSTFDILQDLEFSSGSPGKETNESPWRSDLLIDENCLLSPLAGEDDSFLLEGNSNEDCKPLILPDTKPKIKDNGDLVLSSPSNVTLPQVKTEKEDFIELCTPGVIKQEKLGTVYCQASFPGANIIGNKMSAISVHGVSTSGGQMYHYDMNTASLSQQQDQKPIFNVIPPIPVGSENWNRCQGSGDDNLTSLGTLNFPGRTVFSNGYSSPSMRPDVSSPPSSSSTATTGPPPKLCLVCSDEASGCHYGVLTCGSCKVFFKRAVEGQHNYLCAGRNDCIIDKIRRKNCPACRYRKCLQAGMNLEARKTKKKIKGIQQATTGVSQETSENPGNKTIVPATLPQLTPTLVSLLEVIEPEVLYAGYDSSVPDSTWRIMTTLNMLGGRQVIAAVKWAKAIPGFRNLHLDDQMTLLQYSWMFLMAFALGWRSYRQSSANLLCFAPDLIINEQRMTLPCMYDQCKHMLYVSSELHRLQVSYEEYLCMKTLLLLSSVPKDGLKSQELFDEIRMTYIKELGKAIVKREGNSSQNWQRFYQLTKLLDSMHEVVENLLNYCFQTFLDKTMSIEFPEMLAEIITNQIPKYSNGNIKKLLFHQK

Regarding `c1nc[nH]n1`, the Potency entry in [1], in [2], in test [3], in test [4], in test [5] and in test [6] was “inactive” each time. Besides, the Potency entry in test [10], in test [12] and in test [15] was “inactive” throughout. Moreover, the outcome in [7], in test [13], in test [14] and in [17] was inactive. In addition, the activation in test [8] is 0.583% (inactive); in test [9], 11.9% (inactive). Besides, the max response is -9.48% in [11] and 0.756% (inactive) in [16].

For the compound `OCC1CO1` (centres undefined), the Potency result in [18], in test [1], in test [2], in [3], in test [4] and in test [5] was “inactive” in each case. Moreover, the Potency entry in test [6], in test [10] and in [12] was “inactive” each time. Besides, the result in test [7], in [13], in test [14], in test [19] and in [17] was inactive. Moreover, the activation in test [8] is -2.37% (inactive) and -0.462% (inactive); in test [9], -12% (inactive). The max response is -3.17% and 28.4% in test [11]; -4.01% (inactive) and -4.87% (inactive) in [16]. The activity change % (negative = inhibition) in test [20] is -4.57% (inactive) and 15.9% (inactive).

Turning to `Cc1cccc([N+](=O)[O-])c1`, the Potency entry in test [18], in [1], in [2], in test [3], in test [4] and in test [5] was “inactive” throughout. Besides, the Potency entry in test [6], in test [10], in test [12] and in test [15] was “inactive” throughout. The result in [7], in test [13] and in test [14] was inactive. Also, the activation was -1.63% (inactive) and -0.0408% (inactive) in test [8]; 4.17% (inactive) and -5.85% (inactive) in test [9]. The max response in [11] is 12.7% and -9.62%.

Regarding `CCSC(=O)Cl`, the Potency entry in test [18], in test [1], in [2], in test [3], in test [4] and in [5] was “inactive” in each case. For the same compound, the Potency entry in [6], in test [10] and in [15] was “inactive” throughout. The call in test [7], in test [13], in test [14], in [19] and in [17] was inactive. Besides, the results for the activation in test [8] and in [9] were -1.31% (inactive) and 17.3% (inactive), respectively. In addition, in [20], the activity change % (negative = inhibition) was -1.08% (inactive). The max response in test [16] is 4.31% (inactive).

For `CCN(CC)c1ccccc1`, the Potency result in [18], in [1], in test [2], in test [3], in test [4] and in test [5] was “inactive” throughout. Moreover, the Potency entry in test [6], in [10] and in test [15] was “inactive” each time. The result in test [7], in test [13], in [14], in test [19] and in test [17] was inactive. The activation in test [8] was -2.77% (inactive); in test [9] it was -4.16% (inactive). Further, the activity change % (negative = inhibition) in test [20] was -7.69% (inactive). In addition, the max response in test [16] was -0.145% (inactive).

For `CC(C)(OO)c1ccccc1`, the Potency entry in test [18], in test [4], in [5], in [6], in test [10] and in [12] was “inactive” each time. Moreover, the outcome in test [7], in test [13], in test [14], in [19] and in test [17] was inactive. Moreover, the activation in test [8] is -0.414% (inactive) and -0.341% (inactive); in test [9], 1.9% (inactive) and -7.5% (inactive). The max response was -33% in test [11]; 7.13% (inactive) and -0.342% (inactive) in test [16]. Also, the activity change % (negative = inhibition) in test [20] is 14.1% (inactive) and -10.7% (inactive).
